According to ChEMBL document CHEMBL4513216, “Probing the Open Global Health Chemical Diversity Library for Multistage-Active Starting Points for Next-Generation Antimalarials” (ACS Infect Dis, 2020):
The whole screen tested about 68,000 compounds, of which about 2,700 (4%) showed an effect of 50% or more. The full list was thinned out, with strong results kept by preference.

tested on: Plasmodium berghei; assay: Screen against P. berghei liver stage (PbLuc), transformed with Luciferase, at 2uM; type: functional, HepG2; conditions: tested at 2 uM

In order of falling INHIBITION:
1. c1cc(-c2nnn3c2COC(CNCC2CCOCC2)C3)ccn1 (centres undefined)  86.79%
2. CC1N(C)C(=O)COC12CCN(C(=O)CCc1ccccc1)CC2 (centres undefined)  65.38%
3. CCOCCC(=O)Nc1cccc(Cl)c1C(N)=O  56.89%
4. COC(=O)C(C)NC(=O)CSCc1nc(O)c2cc(C(C)C)sc2n1 (centres undefined)  52.08%
5. Cc1nc[nH]c1CN(Cc1ccccc1)C1CC(C)(C)NC(C)(C)C1  50.68%
6. CC(C)NC(=O)c1nnn(-c2cccc(C(F)(F)F)c2)c1N  50.54%
7. CC(C)c1ccc(S(=O)(=O)N2CCCC3(CCCN3S(C)(=O)=O)C2)cc1 (centres undefined)  42.62%
8. Cc1nc[nH]c1CN(Cc1ccccc1F)C1CC(C)(C)NC(C)(C)C1  39.26%
9. Cc1nc2c(c(=O)[nH]1)CN(C(=O)CCC1CCCN(C)C1)C2 (centres undefined)  19.48%
10. CC(C)CCc1nc(CNCC2CCCN2c2cccnn2)cs1 (centres undefined)  15.47%
11. c1ccc(-c2nnn3c2COC(CNCC2CC2)C3)cc1 (centres undefined)  14.48%
12. CCc1n[nH]c(C2CN(Cc3csc(COC)n3)CCO2)n1 (centres undefined)  12.58%
13. c1ccc(-c2nnn3c2COC(CNCC2CCOCC2)C3)cc1 (centres undefined)  12.36%
14. Cc1cn2c(n1)C(CNCC1=Cc3cc(Cl)ccc3OC1)CCC2 (centres undefined)  9.21%
15. COC(=O)CNC(=O)CSCc1nc(O)c2cc(C(C)C)sc2n1  5.36%
16. CC1N(C)C(=O)COC12CCN(C(=O)Cc1ccsc1)CC2 (centres undefined)  2.18%
17. CCOCCC(=O)Nc1cccc(Cl)c1COC  1.06%
18. COCCc1noc(CN2C(=O)OC[C@@H]2C(C)C)n1  -7.66%
19. Cc1c(C(=O)NC(C)C)nnn1-c1cccc(C(F)(F)F)c1  -8.75%
20. CN(C)C(=O)c1n[nH]c2c1CN(Cc1nccs1)CC2  -8.84%
21. c1cncc(CNCCc2cccs2)c1  -10.44%
22. CCCS(=O)(=O)N1CCC2(CC1)CC(N1CCCC1)c1ccccc12 (centres undefined)  -21.74%
23. O=C(c1cccc(F)c1)N1CCC2(CC1)CC(N1CCOCC1)C2  -21.77%
24. CCOCCC(=O)Nc1ccnn1-c1ccc(Cl)cc1  -24.07%
25. Cc1nc[nH]c1CN(Cc1ccc(F)cc1)C1CC(C)(C)NC(C)(C)C1  -24.35%
26. Cc1cccc(C(=O)NCc2ccc(N3CCCCCC3)nc2)n1  -26.87%
27. CC1N(C)C(=O)COC12CCN(Cc1ccsc1)CC2 (centres undefined)  -30.38%
28. COCCNC(=O)CSCc1nc(O)c2cc(C(C)C)sc2n1  -43.28%
29. CC(C)NC(=O)c1nnn(-c2cccc(C(F)(F)F)c2)c1C1CC1  -66.52%
